Results as given in PubChem BioAssay (NCATS).
Unmarked numbers belong to inactive results. Inconclusive results are not listed. A call without a number means that no potency is given here. Active and inactive are the calls of the source. Unless noted, calls follow the shape of the dose curve; as a rule, active = well fitted curve in the direction sought with a large enough effect; inconclusive = small, poorly fitted or top-dose-only effect, or another doubt; inactive = no such curve, though single readings can be large; an effect the other way counts as inactive or inconclusive.

Experiments:
[1] = Cell Viability - N2a (AID 540); also: nearly all actives have a fitted effect of over 45% in size
How it was run: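 First, 1500 N2a cells per well incubate 5 hr at 37 °C; next, compounds are added and incubated 40 hr at 37 °C; finally CellTiter-Glo is added and luminescence read after 20 min, with AC50 derived by Hill modeling.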

[2] = Cell Viability - NIH 3T3 (AID 541); conditions: NIH 3T3 cell viability, qHTS; at 92.2 µM (top of the series); also: nearly all actives have a fitted effect of over 25% in size
How it was run: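 AC50 values reflect concentration-dependent loss of intracellular ATP in NIH 3T3 cells after 40 hr treatment in complete culture medium, quantified by luciferase-based luminescence.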

[3] = Cell Viability - HUV-EC-C (AID 542); also: nearly all actives have a fitted effect of over 35% in size
How it was run: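 Decrease in cellular ATP, quantified by luciferase luminescence, reflects toxicity in normal human vascular endothelial HUV-EC-C cells given compound for 40 hr in complete culture medium. Values are AC50s from concentration-response curves.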

[4] = Cell Viability - H-4-II-E (AID 543); also: nearly all actives have a fitted effect of over 35% in size
How it was run: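 Here, cytotoxicity is measured in the rat hepatoma line H-4-II-E as loss of intracellular ATP after 40 hr compound treatment, detected by luciferase luminescence.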

[5] = Cell Viability - SH-SY5Y (AID 544); also: nearly all actives have a fitted effect of over 55% in size; also: potency is read from the fitted curve at half-maximal effect
How it was run: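 Cytotoxicity is scored as a concentration-dependent fall in intracellular ATP in human SH-SY5Y cells treated 40 hr in complete culture medium. Potency is expressed as AC50 from a Hill equation fit.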

[6] = Cell Viability - Renal Proximal Tubule (AID 545); also: nearly all actives have a fitted effect of over 40% in size
How it was run: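 Rat renal proximal tubule primary cells, 1000/well, exposed to compounds for 40 hr at 37 °C in complete medium; cellular ATP read by CellTiter-Glo luminescence. AC50 from concentration-response fitted with standard Hill equation.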

[7] = Cell Viability - Mesenchymal (AID 546);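 also: cells exposed to compound for 40 hours before reading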
How it was run: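 AC50 values reflect the drop in intracellular ATP in a human kidney mesenchymal line derived from normal glomeruli. Treatment lasts 40 hr at 37 °C in complete medium, and the signal comes from CellTiter-Glo luminescence.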

[8] = Cellular Toxicity (caspase-3) HepG2 (AID 654);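 also: cells exposed to compound for 16 hours before reading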
How it was run: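 qHTS, HepG2, 1500 cells/well, complete medium; cpd 16 h 37 °C; Caspase-Glo 3/7, 20 min RT; lum. Norm: DMSO vs 100 uM tamoxifen; AC50 Hill fit.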

[9] = Cellular Toxicity (caspase-3) Jurkat (AID 655); conditions: Jurkat caspase-3 activation, luminescence, DMSO = 0%, tamoxifen = 100%; at 92.2 µM (top of the series);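 also: cells exposed to compound for 16 h at 37 °C before reading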
How it was run: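 Jurkat cells (5000/well) in complete medium exposed 16 h at 37 C; caspase-3/7 activity read by Caspase-Glo luminescence after 20 min at room temperature. Normalized to DMSO and 100 uM tamoxifen; AC50 from Hill fits.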

[10] = Cellular Toxicity (caspase-3) HUV-EC-C (AID 656)
How it was run: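 HUV-EC-C cells (1000/well) in complete medium, compound-treated 16 h at 37 °C; caspase-3/7 activity read by Caspase-Glo 3/7 luminescence. Normalized to DMSO (basal) and 100 uM tamoxifen (100%); AC50 from Hill-equation concentration-response fits.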

[11] = Cellular Toxicity (caspase-3) SHSY5Y (AID 657)
How it was run: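 SH-SY5Y human neuroblastoma cells, 1500/well, exposed to compound for 16 hours at 37 °C in complete medium. Caspase-3/7 activity read by Caspase-Glo luminescence after 1 hr at room temperature, normalized to DMSO and 10 uM staurosporine; AC50 from Hill fit.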

[12] = Cellular Toxicity (caspase-3) BJ (AID 658)
How it was run: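 Readout: Caspase-Glo 3/7 luminescence increase in BJ cells after 16 hr treatment at 37 °C. Staurosporine and tamoxifen served as positive controls; AC50 values came from Hill modelling of data normalized to DMSO and 10 uM staurosporine.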

[13] = Cellular Toxicity (caspase-3) MRC-5 (AID 659)
How it was run: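 Concentration-dependent caspase 3/7 activation is measured in human normal lung fibroblasts (MRC-5) following 16-hour treatment. AC50 values come from standard Hill-equation modeling of luminescence normalized to DMSO and 10 uM staurosporine.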

[14] = Cellular Toxicity (caspase-3) Mesangial (AID 660);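 also: cells exposed to compound for 16 h before the caspase read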
How it was run: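 Concentration-response qHTS: compound-induced rise in caspase 3/7 luminescence in human mesangial cells after 16 h, normalized to DMSO and 100 uM tamoxifen controls.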

[15] = Cellular Toxicity (caspase-3) SK-N-SH (AID 661)
How it was run: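 Caspase 3/7 activation is measured as a luminescence increase from aminoluciferin released by substrate cleavage in SK-N-SH cells after 16 hr compound treatment; values are AC50 from concentration-response curves.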

[16] = Cellular Toxicity (caspase-3) H-4-II-E (AID 663);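 also: cells exposed to compound for 16 hr before readout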
How it was run: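 Apoptosis induction is scored as increased luminescence from caspase 3/7 substrate cleavage in rat hepatoma H-4-II-E cells exposed to compound for 16 hr. Activity is scaled between DMSO and 100 uM tamoxifen.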

[17] = Cellular Toxicity (caspase-3) Hek293 (AID 664);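 also: cells exposed to compound for 16 h at 37 °C before readout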
How it was run: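 Activation of caspase-3/7 is measured as increased luminescence from cleaved peptide-aminoluciferin substrate in HEK293 cells treated 16 hours at 37 °C. AC50 values come from Hill-equation fits of concentration-response data.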

[18] = Cellular Toxicity (caspase-3) N2a (AID 665);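 also: compound exposure lasted 16 h at 37 °C before readout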
How it was run: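 Plated mouse neuroblastoma N2a cells received titrated compounds for 16 h in complete medium. Caspase activity was then detected with a peptide-aminoluciferin luminescent reagent.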

[19] = Cellular Toxicity (caspase-3) NIH 3T3 (AID 666);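 also: caspase signal read after 16 h compound exposure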
How it was run: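 Concentration-response qHTS in NIH 3T3 mouse fibroblasts scores caspase-3/7 activation as rising luminescence after 16 hr compound exposure. Signals are scaled between DMSO-only and 100 uM tamoxifen.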

[20] = target: 3',5'-cyclic-AMP phosphodiesterase 4B (Homo sapiens) (UniProt Q07343); test: qHTS Assay for Inhibitors of PDE-IV (AID 607; active = well fitted activation curve with a large enough effect in the main read-out, with a control signal flat, not every such curve was filed as active)
How it was run: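 The readout is membrane depolarisation from a cAMP-sensing CNG channel, detected with a potential dye at ex 535/em 590. Cells were HEK293-derived (endogenous PDE-IV) at 1000 cells/well, titrated up to 22.9 uM final.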

3',5'-cyclic-AMP phosphodiesterase 4B (Homo sapiens), sequence (Q07343 whole entry, looked up): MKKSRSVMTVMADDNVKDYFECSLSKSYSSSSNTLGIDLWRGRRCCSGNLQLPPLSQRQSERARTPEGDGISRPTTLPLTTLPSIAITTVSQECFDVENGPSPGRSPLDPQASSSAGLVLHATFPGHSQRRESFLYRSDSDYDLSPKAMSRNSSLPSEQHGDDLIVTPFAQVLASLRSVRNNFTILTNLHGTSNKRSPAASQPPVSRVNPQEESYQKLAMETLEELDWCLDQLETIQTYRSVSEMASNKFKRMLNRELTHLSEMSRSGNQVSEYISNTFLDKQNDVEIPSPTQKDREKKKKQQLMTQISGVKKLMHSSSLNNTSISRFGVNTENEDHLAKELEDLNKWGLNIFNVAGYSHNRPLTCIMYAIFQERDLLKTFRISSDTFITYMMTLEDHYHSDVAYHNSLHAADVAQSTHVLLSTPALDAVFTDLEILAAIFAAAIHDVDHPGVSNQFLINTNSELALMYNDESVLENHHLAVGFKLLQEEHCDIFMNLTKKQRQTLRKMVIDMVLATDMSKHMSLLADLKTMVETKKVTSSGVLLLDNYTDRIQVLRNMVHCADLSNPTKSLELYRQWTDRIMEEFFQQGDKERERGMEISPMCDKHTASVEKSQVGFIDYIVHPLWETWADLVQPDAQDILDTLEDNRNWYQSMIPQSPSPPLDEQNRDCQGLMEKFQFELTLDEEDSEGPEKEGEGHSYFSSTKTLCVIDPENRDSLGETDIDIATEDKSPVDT

Row | SMILES | outcome [1] | activity change, negative = cytotoxicity [2] | Potency [3] | Potency [4] | Potency [5] | outcome [6] | outcome [7] | outcome [8] | caspase-3 activation [9] [%] | Potency [10] | outcome [11] | outcome [12] | outcome [13] | outcome [14] | outcome [15] | outcome [16] | outcome [17] | outcome [18] | outcome [19] | outcome [20]
1 | CCOC(=O)CC(SP(=S)(OC)OC)C(=O)OCC (stereo unspecified) | inactive | -25.9% | inactive | inactive | 12.6 µM (active) | inactive | inactive | inactive | -0.413 | inactive | inactive | inactive | inactive | inactive | inactive | inactive | inactive | inactive | inactive | 
2 | Nc1ccccc1C(=O)O | inactive | -17.8% | inactive | inactive | inactive | inactive | inactive | inactive | -0.541 | inactive | inactive | inactive | inactive | inactive | inactive | inactive | inactive | inactive | inactive | 
3 | COC(=O)C(c1ccccc1)C1CCCCN1 (stereo unspecified) | inactive | -13.4% | inactive | inactive | inactive | inactive | inactive | inactive | 0.101 | inactive | inactive | inactive | inactive | inactive | inactive | inactive | inactive | inactive | inactive | 
4 | CC(C)NC(C)C | inactive | -15.2% | inactive | inactive | inactive | inactive | inactive | inactive | 0.66 | inactive | inactive | inactive | inactive | inactive | inactive | inactive | inactive | inactive | inactive | 
5 | O=c1[nH]oc2c1CCNC2 |  |  |  |  |  |  |  |  |  |  |  |  |  |  |  |  |  |  |  | inactive
6 | COc1ccc2c(c1)C13CCCC[C@@H]1C(C2)N(C)CC3 (stereo partly specified) |  |  |  |  |  |  |  |  |  |  |  |  |  |  |  |  |  |  |  | inactive
7 | C=CCN1C[C@H](C)N([C@H](c2ccc(C(=O)N(CC)CC)cc2)c2cccc(OC)c2)C[C@H]1C |  |  |  |  |  |  |  |  |  |  |  |  |  |  |  |  |  |  |  | inactive
8 | Nc1ccccc1 | inactive | -16.9% | inactive | inactive | inactive | inactive | inactive | inactive | -1.64 | inactive | inactive | inactive | inactive | inactive | inactive | inactive | inactive | inactive | inactive | 
9 | CN1C[C@H](C(=O)N[C@]2(C)O[C@@]3(O)[C@@H]4CCCN4C(=O)[C@H](Cc4ccccc4)N3C2=O)C=C2c3cccc4[nH]cc(c34)C[C@H]21 | inactive |  | inactive |  |  | inactive |  | inactive |  | inactive | inactive | inactive | inactive | inactive | inactive | inactive | inactive | inactive | inactive | 
10 | C[C@]12CCC(=O)C=C1CC[C@@H]1[C@@H]2CC[C@@]2(C)[C@H]1CC[C@]2(C)O |  | -123% (active) | inactive |  |  |  | inactive | inactive | 22.4 | inactive | inactive | inactive | inactive | inactive | inactive | inactive | inactive | inactive | inactive | 
11 | CC(C)c1cccc(C(C)C)c1O | inactive | 4.32% | inactive | inactive | inactive | inactive | inactive | inactive | 0.709 | inactive | inactive | inactive | inactive | inactive | inactive | inactive | inactive | inactive | inactive | inactive
12 | O=P1(N(CCCl)CCCl)NCCCO1 (stereo unspecified) | inactive | 2.35% | inactive | inactive | inactive | inactive | inactive | inactive | -0.663 | inactive | inactive | inactive | inactive | inactive | inactive | inactive | inactive | inactive | inactive | inactive
13 | COc1cc(OC)c(OC)cc1C=O | inactive | 6.21% | inactive | inactive | inactive | inactive | inactive | inactive | 1.29 | inactive | inactive | inactive | inactive | inactive | inactive | inactive | inactive | inactive | inactive | 
